Screening results from PubChem.
In the library only some 3% were active in any assay of this set; here they are far more common.
KLF5 inh = inhibitors of KLF5 expression | inhibition, % at 5 µM | DLD-1 KLF5 promoter-luciferase reporter, luminescence | 290,000 compounds, 0.23% hits;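 active means inhibition above a per-plate limit of that plate's mean compound inhibition plus 3 SD, cut at about 60% in these data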;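 further: higher means less KLF5 promoter-driven luciferase light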
IEC-6 tox = IEC-6 cytotoxicity, counter-screen for KLF5 inhibitors | luminescence viability | inhibition, % at 5 µM | 290,000 compounds, 0.78% hits | AID 1825
CSC inhib = blocks cancer stem cells; inhibition, % at 7.5 µM; 300,000 compounds, 1.1% hits; cancer stem cell-like cells viability, luminescence; AID 2717; in the data active means inhibition above about 75%; inconclusive means no clear call, values can overlap the other calls; tested in HMLE shEcad cells
SKKanGAS inh = blocks kanamycin growth of S. pyogenes SKKanGAS strain | inhibition, % at 7.5 µM | BacTiter-Glo, 6 h | 300,000 compounds, 1.3% hits;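 active means mean replicate score, as percent of positive control median, at least 50; inconclusive means mean below 50 but one replicate at or above 50; inactive means mean and every replicate below 50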;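 further: strain carries kanamycin resistance gene driven by streptokinase promoter and grows in 40 µg/ml kanamycin; loss of luminescence reflects streptokinase promoter inhibition or plain growth inhibition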
aSyn 5UTR inh = MLPCN primary screen, SNCA 5' untranslated region | alpha-synuclein 5'UTR reporter, inhibitor activity | AID 1813 | 300,000 compounds, 0.82% hits | inhibition, % (tested at 7.5 µM); in the data active means inhibition above about 60%; inconclusive means no clear call, values can overlap the other calls;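 further: H4 neuroglioblastoma cells stably carrying SNCA 5'UTR luciferase fusion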
IEC-6 cytotox cf = confirmation of cytotoxic compounds in rat IEC-6 intestinal epithelial cells. shares compounds with IEC-6 tox. IEC-6 rat intestinal epithelial viability, luminescence. inhibition, % at 5 µM. 1,900 compounds, 63% hits. AID 1907
Hits are given with their value; – = inactive; ? = inconclusive; · = not tested or not shown. Unless noted, no stated cut-off is given here; in the data, active means inhibition above about 22%; inactive means the rest.

SMILES | KLF5 inh | IEC-6 tox | CSC inhib | SKKanGAS inh | aSyn 5UTR inh | IEC-6 cytotox cf
CC(=O)c1cc2c(cc1NC(=O)c1ccccc1C)OCO2 | – | – | – | – | – | ·
Cc1c(C(=O)N(C)CCCCN2CCOCC2)oc2c(F)cccc12 | – | – | – | – | – | ·
C=CCOc1ccc(NC(=O)C(=O)NCCCn2ccnc2)cc1 | – | – | – | – | ? | ·
COc1ccc(Nc2ncnc3c2c(C)c(C)n3CCCN(C)C)cc1 | – | – | – | – | – | ·
c1ccc(-c2cccc(-c3ccccn3)n2)nc1 | – | 81 | 107 | – | 77 | 83
O=C(c1ccc(CS(=O)c2ccccc2Cl)o1)N1CCN(c2ccccn2)CC1 (stereo not given) | – | 56 | – | – | – | 45
COc1ccc(S(=O)(=O)NCc2ccccn2)cc1NC(=O)c1ccccc1 | – | 45 | – | – | – | 45
CCOc1ccc(-c2c[n+]3c(n2-c2ccccc2)CCCCC3)cc1 | – | 25.1 | – | – | – | –
COc1cc(C(=O)Nc2ccc(NC(=O)C3CC3)nc2)cc(OC)c1OC | – | 95 | – | – | – | –
Cc1cccc(/N=C/c2sc3ccccc3c2O)n1 | – | – | – | – | – | ·
Cc1ccc(S(=O)(=O)c2ccc(C)cc2)cc1 | – | – | – | – | – | ·
Cc1cc(Nc2ccccc2)n2nc(C)c(-c3ccccc3)c2n1 | – | – | – | – | – | ·
N#CCC(=O)N/N=C/c1cc(-c2ccccc2)n(-c2ccc(Cl)cc2)c1-c1ccccc1 | – | – | – | – | – | ·
O=c1c(Br)c(Br)cnn1-c1ccccc1 | – | 101.6 | · | · | · | 45.6
COCCNC(=S)N/N=C(\C)c1ccccc1O | – | 85 | – | – | – | –
Cc1c(NS(=O)(=O)c2cccs2)cccc1-c1nc2cccnc2s1 | – | – | – | – | – | ·
OCC[C@H]1C[C@H](O)[C@@H](O)[C@@]2(CCc3ccccc3O2)O1 | · | · | – | · | · | ·
O=C1N(c2ccccc2)C[C@@H]2C[C@@H](c3cc4ccccc4o3)N3CCC[C@@]123 | – | 38 | · | – | – | 97
O=C(C1=NN[C@@H]2C(=O)N(c3ccccc3C(F)(F)F)C(=O)[C@H]12)c1ccc2ccccc2n1 | – | 71 | – | – | – | –
CC(C)C(=O)N1CCN(c2ccccc2NC(=O)c2ccc([N+](=O)[O-])o2)CC1 | – | 26 | – | – | – | 23
Cc1ccc(C(=O)c2c3ccc(C(F)(F)F)cc3[n+]([O-])n2CCCN)cc1 | · | · | – | – | – | ·
O=C(COc1ccc(Br)cc1)Nc1ccc(CN2CCOCC2)cc1 | – | – | – | – | – | ·
CC(C)Cc1nnc(NC(=O)CCC(=O)NC2CCCCCC2)s1 | – | – | – | – | – | ·
Cc1ccc(C(=O)NCCNC(=O)c2ccco2)cn1 | – | – | – | – | – | ·
CCN(CC)c1ccc2nc3ccccc3[n+](CC)c2c1 | – | 34 | – | – | – | 33
SMILES | KLF5 inh | IEC-6 tox | CSC inhib | SKKanGAS inh | aSyn 5UTR inh | IEC-6 cytotox cf
CCOc1cc(S(=O)(=O)NCc2ccncc2)ccc1Cl | – | 24.0 | – | – | – | –
Oc1ccc(Oc2ccc(Oc3ccc(O)cc3)cc2)cc1 | – | 42 | – | 67 | – | –
CCc1nc(N)nc(N)c1-c1ccc(Cl)cc1 | – | 49.4 | · | 69.9 | 84.5 | 35.6
Cc1ccc(S(=O)(=O)c2ccc([N+](=O)[O-])cn2)cc1 | – | 101 | 100 | – | – | –
CCn1cc(C(=O)NCC(OC)OC)c(=O)c2cc(S(=O)(=O)N3CCC(C)CC3)ccc21 | – | 31.7 | – | – | – | 24.8
O=C(CCl)NCc1cc(-c2ccc(Cl)cc2)no1 | – | 24 | – | – | – | 31
O=C(NNC(=O)c1cc2cc(OC(F)(F)F)ccc2[nH]1)c1cccc(C(F)(F)F)c1 | – | – | – | – | – | ·
COc1ccc(NC(=O)/C(Cl)=C(/Cl)S(=O)(=O)Cc2ccc(C)cc2)cn1 | – | 22.6 | · | – | – | 43.2
CCc1ccc(CN(C)C(=O)CCc2nnc(CCc3ccccc3OC)o2)nc1 | – | – | – | – | – | ·
O=C(Nc1ccc2c(c1)OCCO2)C(=O)c1c[nH]c2ccccc12 | – | 66 | 107 | – | – | 46
Cc1cccc(CS(=O)(=O)c2ncc(Cl)c(C(=O)NCc3ccccc3)n2)c1 | – | 62 | – | – | 64 | 29
O=[N+]([O-])c1cc(C(F)(F)F)cc([N+](=O)[O-])c1NCCNC(=S)Nc1cccc(F)c1 | – | – | – | – | – | ·
COc1ccc(-c2c(-c3cc(OC)c(OC)c(OC)c3)noc2C)cn1 | – | 80 | · | – | 76 | 54
CN1C2CCC1/C(=C\c1ccccc1F)C(=O)/C2=C/c1ccccc1F | – | 33 | – | – | – | –
CC(C)N(C(=O)COC(=O)CNC(=O)c1ccc(Br)cc1)c1ccccc1 | – | – | – | – | – | ·
O=C(Nc1ccccc1N1CCN(C(=O)c2ccccc2)CC1)c1ccc([N+](=O)[O-])o1 | – | 28 | · | – | – | –
Cc1c(O)ccc2c(CN(C)Cc3ccccc3)cc(=O)oc12 | – | 58 | – | – | – | –
Cc1ccc(S(=O)(=O)Nc2ccccc2C(=O)N2CCN(C)CC2)cc1 | – | – | – | – | – | ·
O=C(Nc1nc(-c2ccccn2)cs1)c1ccc(Cl)s1 | – | 45 | 80 | 102 | 68 | 75
CCOC(=O)NC(NC(=S)Nc1ccc(OCC)cc1)C(Cl)(Cl)Cl (stereo not given) | – | – | – | – | – | ·
O=C(CCN1C(=O)C2C3CC(C(Br)C3Br)C2C1=O)OCC(=O)c1cccc([N+](=O)[O-])c1 (stereo not given) | – | – | – | – | – | ·
CCOC(=O)CN1CCC(c2cc(-c3ccc(Cl)cc3)n[nH]2)CC1 | – | – | – | – | – | ·
Cc1[nH]n(-c2ccccc2)c(=O)c1/C=N/NC(=O)c1cccc(F)c1 | – | 22.0 | – | 67.9 | – | –
COc1ccc(C(=O)N/N=C/c2ccc(OC)c(COc3c(F)c(F)cc(F)c3F)c2)cc1 | – | – | – | · | · | ·
COc1cc(C(=O)NCC2CCCN2S(=O)(=O)c2cccs2)cc(OC)c1OC (stereo not given) | · | · | – | – | – | ·
SMILES | KLF5 inh | IEC-6 tox | CSC inhib | SKKanGAS inh | aSyn 5UTR inh | IEC-6 cytotox cf
CC(C)(C)C(=O)N1CCN(c2ccc(NC(=O)c3ccc([N+](=O)[O-])o3)cc2)CC1 | – | 101 | – | – | – | 58
COc1ccc(-c2c(-c3ccc4c(c3)OCO4)noc2C)cn1 | – | – | – | – | – | ·
CC(c1ccccc1)C(CC(=O)O)C(=O)Nc1ccc(Cl)c(Cl)c1 (stereo not given) | – | – | – | – | – | ·
CCOc1ccc(NC(=O)CCn2c(=O)[nH]c3ccsc3c2=O)cc1 | – | – | · | – | – | ·
COc1ccccc1-c1nnc(Nc2nc3c(OC)cccc3s2)o1 | – | 69 | – | 91 | 81 | 73
Cc1ccc2nc(-c3ccc4c(c3)NC(=O)CO4)cn2c1 | – | – | – | – | – | ·
O=C(N/N=C/c1ccccc1F)NC12CC3CC(CC(C3)C1)C2 | – | – | – | – | – | ·
